# Reference: PubChem BioAssay (NCI)
# The panel holds about 83,000 compounds, 20% with a hit somewhere; the sample as a whole holds those more often.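 In brief: 96-well plates, 48 h treatment, single concentration, percent growth endpoint.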 A number with no mark means an inactive call. Active and inactive are the calls of the source. Rule for the calls: active = growth percent below 10; inactive = the rest.
# Columns and labels:
# Assay in all cases: NCI-60 one-dose screen, 48 h (100 = growth as untreated, 0 = no growth, -100 = all killed)
# HCT-15 colon = conditions: 10 µM unless noted
# HT29 colon = conditions: 10 µM unless noted
# SNB-75 CNS = conditions: 10 µM unless noted
# U251 CNS = conditions: 10 µM unless noted
# PC-3 prostate = conditions: 10 µM unless noted
# UACC-62 melanoma = conditions: 10 µM unless noted
# LOX IMVI melanoma = conditions: 10 µM
# SK-MEL-28 melanoma = conditions: 10 µM unless noted
# SK-MEL-2 melanoma = conditions: 10 µM unless noted
# EKVX NSCLC = conditions: 10 µM unless noted
# SN12C renal = conditions: 10 µM unless noted
# UO-31 renal = conditions: 10 µM unless noted
# ACHN renal = conditions: 10 µM unless noted
# CAKI-1 renal = conditions: 10 µM unless noted
# A498 renal = conditions: 10 µM unless noted
# CCRF-CEM leukemia = conditions: 10 µM unless noted
# MOLT-4 leukemia = conditions: 10 µM unless noted
# SNB-19 CNS = conditions: 10 µM unless noted
# SK-MEL-5 melanoma = conditions: 10 µM unless noted
# TK-10 renal = conditions: 10 µM unless noted
Structure (SMILES),growth (HCT-15 colon) [%],growth (HT29 colon),growth (SNB-75 CNS) [%],growth (U251 CNS) [%],growth (PC-3 prostate) [%],growth (UACC-62 melanoma) [%],growth (LOX IMVI melanoma) [%],growth (SK-MEL-28 melanoma) [%],growth (SK-MEL-2 melanoma) [%],growth (EKVX NSCLC) [%],growth (SN12C renal),growth (UO-31 renal) [%],growth (ACHN renal) [%],growth (CAKI-1 renal) [%],growth (A498 renal),growth (CCRF-CEM leukemia),growth (MOLT-4 leukemia),growth (SNB-19 CNS) [%],growth (SK-MEL-5 melanoma) [%],growth (TK-10 renal) [%]
COc1ccc(C(OCC2OC(n3ccc(NC(=O)c4ccccc4)nc3=O)C(O)C2O)(c2ccccc2)c2ccccc2)cc1 (centres undefined),20.6,8.51% (active),34.1,33.1,22.9,43.9,46.6,55.9,90.1,38.4,-38.2% (active),22.7,47.3,55,52.8%,47.1%,3.18% (active),–,–,–
O=C1/C(=C/c2ccccn2)CCc2ccccc21,95.3,97.6%,–,100,94.6,97.5,86.5,111,105,–,102%,101,104,84.8,77.7%,51.6%,49%,97,97.2,95.4
OCCOSCCO,89,106%,99.3,101,113,114,103,108,106,–,111%,96.3,–,101,120%,107%,104%,–,–,100
CCCN(CCC)C(=O)c1ccc(C)cc1,100,96%,105,85.5,–,–,95.4,105,–,89.2,97.9%,–,102,99.2,27%,85.7%,101%,–,92.2,99.6
Cc1ccc2cccc(OC(=O)Nc3cccc(C(F)(F)F)c3)c2n1,50.9,56.2%,87.5,–,–,60.8,–,84.6,–,–,61.5%,35.8,36.4,35.4,66.3%,–,40.4%,–,86.4,83
C1=C(c2ccccc2)c2ccccc2C1,87.6,105%,90.9,108,82.6,–,89.7,116,94.4,90.5,–,–,81.7,76.4,68.5%,–,92.4%,–,108,119
COc1ccc(C(Cn2ccnc2)Sc2ccc(Cl)c(Cl)c2)cc1 (centres undefined),79.7,59.6%,89.2,–,63.1,77.6,84.4,85.3,104,–,88.6%,45.2,–,62.3,67.8%,79.3%,64.1%,–,66.5,96.7
COC(=O)Nc1nc2ccc(C3(c4ccc(F)cc4)OCCO3)cc2[nH]1,25.9,0.785% (active),10.3,–,14.8,53.3,45.2,48.1,–,–,41.4%,55.4,41.9,40.8,4.58% (active),5.57% (active),21.8%,–,21.2,47.2
CCc1cnc2ccccc2c1/C=C/c1ccc(N(C)C)cc1,26,5.62% (active),43.4,26,54.7,–,43.7,59.9,30.3,62.4,52.3%,44.6,60.3,51.6,34%,32.9%,33.9%,–,46.6,57.1
Cc1ccc(N2C(=O)C=CC2=O)cc1,114,96.3%,–,102,97.4,104,97.7,112,–,116,93.7%,90,–,86.1,–,13.7%,–,95.4,91.2,99.5
